Screens: PubChem, Broad Institute
This excerpt belongs to a sample that is enriched for hits.
miR-122 inh: activators of miR-122 sensor in Huh7 cells. hit rate 0.14% among 340,000. AID 623901. activation, % at 12.5 µM. Huh7 psiCHECK-miR122 Renilla luciferase sensor, 48 h;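 active = mean activation of 30% or more, with every replicate also reaching 30%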;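 note: 0% = median of neutral control wells and 100% = median of positive control wells; higher luciferase signal means stronger suppression of miR-122 activity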
Starred values were filed as active, the others as inactive.

Results for C[C@H]1CN([C@@H](C)CO)S(=O)(=O)c2ccc(Br)cc2O[C@@H]1CN(C)C(=O)Nc1ccc2c(c1)OCO2 ?
miR-122 inh: -1

Results for CC(C)CC#Cc1ccc2c(c1)O[C@H](CN(C)C(=O)C1CCOCC1)[C@H](C)CN([C@@H](C)CO)S2(=O)=O ?
miR-122 inh: 23

Results for COc1cccc(-c2cnc3c(c2)C(=O)N([C@@H](C)CO)C[C@H](C)[C@H](CN(C)CC2CCOCC2)O3)c1 ?
miR-122 inh: 8

How did C/C=C/c1ccc2c(c1)O[C@H](CN(C)C(=O)c1cccnc1)[C@@H](C)CN([C@@H](C)CO)S2(=O)=O do in these assays?
miR-122 inh: -13

What do the screens show for `C[C@@H]1CN([C@@H](C)CO)C(=O)c2cc(C#CCc3ccccc3)cnc2O[C@H]1CN(C)C(=O)C1CCCCC1`?
miR-122 inh: 4

How did Cc1ccc(S(=O)(=O)N(C)C[C@H]2Oc3cc(C#CC4CCCC4)ccc3S(=O)(=O)N([C@@H](C)CO)C[C@@H]2C)cc1 do in these assays?
miR-122 inh: -62

What do the screens show for `C[C@@H]1CN([C@@H](C)CO)C(=O)Cc2cc(NC(=O)Nc3cccc4ccccc34)ccc2O[C@@H]1CN(C)C(=O)NC1CCCCC1`?
miR-122 inh: -167

What do the screens show for `COc1cc(/C=N/Nc2nc(Nc3ccc(C)cc3)nc(-n3nc(C)cc3C)n2)cc(OC)c1OC`?
miR-122 inh: 47*

What do the screens show for `COc1cccc(-c2cnc3c(c2)C(=O)N([C@H](C)CO)C[C@H](C)[C@H](CN(C)C(=O)CC2CC2)O3)c1`?
miR-122 inh: -16

How did CCC1=Nc2cc(C(=O)NCc3ccco3)ccc2Sc2ccc(C)cc21 do in these assays?
miR-122 inh: -119

Results for C[C@H](CO)N1C[C@H](C)[C@@H](CN(C)C(=O)C2CC2)Oc2cc(C#Cc3cccnc3)ccc2S1(=O)=O ?
miR-122 inh: -17

How did C[C@@H]1CN([C@H](C)CO)C(=O)c2cc(C#Cc3ccccc3F)cnc2O[C@@H]1CN(C)S(=O)(=O)c1ccccc1 do in these assays?
miR-122 inh: 3

Results for C[C@@H]1CN([C@H](C)CO)S(=O)(=O)c2ccc(-c3cccc(C#N)c3)cc2O[C@H]1CN(C)Cc1ccccn1 ?
miR-122 inh: -5

Results for C[C@@H]1CN([C@H](C)CO)C(=O)c2cc(/C=C/c3ccccc3)cnc2O[C@H]1CN(C)C(=O)c1cccnc1 ?
miR-122 inh: 9

How did CCC(=O)N(C)C[C@H]1Oc2cc(-c3cccc(C#N)c3)ccc2S(=O)(=O)N([C@@H](C)CO)C[C@H]1C do in these assays?
miR-122 inh: 1

What do the screens show for `COc1cccc(/C=N/Nc2ccc([N+](=O)[O-])cn2)c1O`?
miR-122 inh: 33*

Results for C[C@H](CO)N1C[C@H](C)[C@@H](CN(C)C(=O)c2ccccc2)Oc2cc(-c3cccc(C#N)c3)ccc2S1(=O)=O ?
miR-122 inh: -9

How did C[C@H]1CN([C@@H](C)CO)C(=O)c2cc(-c3cccnc3)cnc2O[C@@H]1CN(C)C(=O)Nc1ccc(F)cc1 do in these assays?
miR-122 inh: 9

What do the screens show for `C[C@H]1CN([C@@H](C)CO)S(=O)(=O)c2ccc(-c3ccncc3)cc2O[C@@H]1CN(C)Cc1ccccn1`?
miR-122 inh: -7

How did COc1cccc(S(=O)(=O)N(C)C[C@H]2Oc3ncc(C#CCC(C)C)cc3C(=O)N([C@H](C)CO)C[C@H]2C)c1 do in these assays?
miR-122 inh: 0

How did CC(C)CC#Cc1cnc2c(c1)C(=O)N([C@@H](C)CO)C[C@H](C)[C@H](CN(C)C(=O)Nc1cc(F)ccc1F)O2 do in these assays?
miR-122 inh: 13

How did CCCN(C)C[C@@H]1Oc2cc(C#CC(C)C)ccc2S(=O)(=O)N([C@@H](C)CO)C[C@@H]1C do in these assays?
miR-122 inh: 5

Results for COc1ccc(S(=O)(=O)Nc2ccc3c(c2)CC(=O)N([C@H](C)CO)C[C@H](C)[C@H](CN(C)Cc2ccc(C(=O)Nc4ccccc4N)cc2)O3)cc1 ?
miR-122 inh: -212

Results for COCC(=O)N1[C@H](CO)[C@H]2c3ccccc3N(C(=O)C3CC3)C[C@H]21 ?
miR-122 inh: 42*

What do the screens show for `CC(C)C#Cc1ccc2c(c1)O[C@H](CN(C)C(=O)NC(C)C)[C@@H](C)CN([C@H](C)CO)S2(=O)=O`?
miR-122 inh: -88

What do the screens show for `CNC(=O)C[C@@H]1CC[C@@H]2[C@H](COc3ccc(NC(=O)Nc4cccc(C)c4)cc3C(=O)N2C)O1`?
miR-122 inh: 47*

How did COc1ccccc1CNc1nc(NCC2CC2)nc2ccsc12 do in these assays?
miR-122 inh: 43*

Results for CCC(=O)N(C)C[C@@H]1Oc2ncc(-c3cccc(OC)c3)cc2C(=O)N([C@H](C)CO)C[C@H]1C ?
miR-122 inh: 8

What do the screens show for `C[C@H](CO)N1C[C@H](C)[C@@H](CN(C)S(C)(=O)=O)Oc2ncc(-c3cccc(F)c3)cc2C1=O`?
miR-122 inh: -59

How did C[C@@H]1CN([C@H](C)CO)S(=O)(=O)c2ccc(C#Cc3ccccc3)cc2O[C@H]1CN(C)S(=O)(=O)c1ccccc1F do in these assays?
miR-122 inh: -3

How did CO[C@H]1CN(C)C(=O)c2ccc(NC(=O)Nc3ccc(Cl)cc3)cc2OC[C@@H](C)N(C)C[C@@H]1C do in these assays?
miR-122 inh: 3

Results for C[C@@H]1CN([C@@H](C)CO)S(=O)(=O)c2ccc(C#CC3CC3)cc2O[C@@H]1CN(C)C(=O)c1cccc(F)c1 ?
miR-122 inh: 42*

Results for CO[C@H]1CN(C)C(=O)c2cc(NC(=O)c3ccc(F)cc3)ccc2OC[C@@H](C)N(C)C[C@@H]1C ?
miR-122 inh: -1

Results for CN1C(=O)c2cc(NC(=O)c3cccc(F)c3)ccc2OC[C@H]2O[C@@H](CC(=O)O)CC[C@H]21 ?
miR-122 inh: 53*

Results for CC(=O)N(C)C[C@H]1[C@H](c2ccc(-c3cccnc3)cc2)[C@@H](CO)N1C(=O)C1CC1 ?
miR-122 inh: -125

What do the screens show for `COc1cccc(NS(=O)(=O)c2c(C)cc(C)cc2C)c1`?
miR-122 inh: -399

How did CCC(=O)Nc1ccc2c(c1)OC[C@H](C)NC[C@H](C)[C@@H](OC)CN(C)C2=O do in these assays?
miR-122 inh: -6

How did C[C@H]1CN([C@@H](C)CO)S(=O)(=O)c2ccc(C#CC3CCCC3)cc2O[C@H]1CN(C)CC1CC1 do in these assays?
miR-122 inh: 0

Results for CO[C@H]1CN(C)C(=O)c2ccc(NC(=O)Nc3ccc(F)cc3)cc2OC[C@@H](C)NC[C@@H]1C ?
miR-122 inh: 2

What do the screens show for `Cc1ccc(-c2cnc3c(c2)C(=O)N([C@H](C)CO)C[C@@H](C)[C@@H](CN(C)C(=O)Cc2cccnc2)O3)cc1`?
miR-122 inh: 1

How did C[C@@H]1CN([C@@H](C)CO)S(=O)(=O)c2ccc(-c3ccccc3F)cc2O[C@@H]1CN(C)Cc1cccnc1 do in these assays?
miR-122 inh: 49*

What do the screens show for `C[C@H](CO)N1C[C@H](C)[C@H](CN(C)Cc2ccc(C(=O)Nc3ccccc3N)cc2)Oc2ccc(NS(=O)(=O)c3ccccc3)cc2CC1=O`?
miR-122 inh: -145

Results for O=C(c1ccccc1)N1C[C@H]2[C@@H](c3ccccc31)[C@@H](CO)N2C(=O)c1cccc(F)c1 ?
miR-122 inh: -100

Results for CCCNC(=O)N(C)C[C@@H]1Oc2cc(-c3ccccc3)ccc2S(=O)(=O)N([C@H](C)CO)C[C@@H]1C ?
miR-122 inh: -6
